Screens deposited in PubChem by National Center for Advancing Translational Sciences (NCATS).
TSHR antag = blocks TSH signaling through the human TSH receptor; P16473; TSHR-expressing cells, TSH-stimulated cAMP HTRF, 2 h; active compounds read low; activity change, negative = inhibition, % at 11.5 µM; 330,000 tested, 0.2% active; AID 504810;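 active = activity change below a set negative limit, meaning inhibition stronger than a set level, cut at about -70% in these data; inconclusive = activity change between two set negative limits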; note: % is set by controls: 0 for no effect and ±100 for the full control effect
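TSHR-expressing cells were treated with compounds, then stimulated with TSH at EC80 (4nM final) for 2 hours at 37 deg C. Cellular cAMP was measured by HTRF competition between lysate cAMP and cAMP-d2 for a cryptate-labelled anti-cAMP antibody.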
ASM inhibitor = blocks human secretory acid sphingomyelinase | P17405 | placental ASM, HMU-PC fluorogenic substrate, 60 min | Potency, µM (highest dose often 57.5 µM), for the others: at the top dose activity change, negative = inhibition, usual class: inhibitors | 340,000 tested, 0.006% active; active = well fitted inhibition curve with a large enough effect; inconclusive = small, poorly fitted or top-dose-only effect; inactive = no such curve, though single readings can be large or run the other way; note: potency is the fitted concentration of half-maximal effect
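Fluorescence read-out (Ex 386 nm, Em 447 nm) after stopping the reaction at pH 10. Enzyme: ASM from human placenta; substrate HMU-PC0, 9 uM final; 60 min, 37 °C. Compound preincubation 10 min, ambient temperature.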
Chronic BCR inh = chronic active BCR signaling inhibition | ABC-DLBCL IkBa-CBG/CBR reporter, luminescence ratio, 4 h | Potency, µM (top dose mostly 46.1 µM), for inactives: at the highest dose activity change, negative = inhibition, hits mostly inhibitors | AID 493014 | 340,000 tested, 0.05% active; active = well fitted inhibition curve with a large enough effect in the signal ratio, with a control signal flat, not every such curve was filed as active; inconclusive = small, poorly fitted or top-dose-only effect, or effect the other way, or a change in a side signal; the % refers to the signal ratio;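 note: potency is the fitted concentration of half-maximal effect; plate controls were basal doxycycline-induced cells for no effect and cells given 10 µM MG132 for full effect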
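Doxycycline induced both beetle luciferases in TMD8 lymphoma cells; IKK-driven degradation limits the IkappaBalpha-fused green signal, while red luminescence normalises for cell number and nonspecific effects. Compounds tested up to 46 uM, 4 hrs.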
Six1-Eya2 blk = blocks human Six1 binding to Eya2; 360,000 tested, 0.56% active; activity change, % (no concentration beside the values); AID 651725; Q15475+O00167; AlphaScreen GST-Six1/His-Eya2 binding, biochemical; active compounds read low; note: % is set by controls: 0 for no effect and ±100 for the full control effect
Target sequence (O00167 whole entry, looked up): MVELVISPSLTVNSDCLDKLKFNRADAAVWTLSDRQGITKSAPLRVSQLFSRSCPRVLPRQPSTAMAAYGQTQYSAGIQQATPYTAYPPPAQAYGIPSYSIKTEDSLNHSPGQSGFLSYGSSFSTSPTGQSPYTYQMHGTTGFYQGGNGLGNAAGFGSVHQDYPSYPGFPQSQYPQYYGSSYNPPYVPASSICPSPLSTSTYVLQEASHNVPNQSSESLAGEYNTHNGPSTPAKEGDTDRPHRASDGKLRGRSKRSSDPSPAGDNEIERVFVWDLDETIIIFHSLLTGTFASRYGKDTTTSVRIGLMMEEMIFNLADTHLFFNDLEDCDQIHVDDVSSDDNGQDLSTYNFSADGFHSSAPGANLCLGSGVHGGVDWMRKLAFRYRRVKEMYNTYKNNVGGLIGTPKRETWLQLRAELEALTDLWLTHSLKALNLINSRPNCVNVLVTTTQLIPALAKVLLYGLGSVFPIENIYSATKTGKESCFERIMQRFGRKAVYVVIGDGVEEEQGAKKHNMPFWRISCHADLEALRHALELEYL
Target sequence (Q15475 whole entry, looked up): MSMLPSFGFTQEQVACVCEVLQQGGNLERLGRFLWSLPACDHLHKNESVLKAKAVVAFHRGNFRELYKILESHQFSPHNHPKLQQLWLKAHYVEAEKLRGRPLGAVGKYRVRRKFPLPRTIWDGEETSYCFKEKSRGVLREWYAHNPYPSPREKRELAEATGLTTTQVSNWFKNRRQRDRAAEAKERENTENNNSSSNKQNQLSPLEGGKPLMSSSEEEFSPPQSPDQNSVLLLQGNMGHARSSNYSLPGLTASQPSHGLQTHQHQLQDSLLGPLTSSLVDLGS
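AlphaScreen luminescence read after one hour at 37 °C in darkness. Pin-transferred compounds met GST-Six1 and His-Eya2 protein (5X stock 250 nM/500 nM) plus glutathione donor and Ni-chelate acceptor beads (5X, 50 ug/mL).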
CtBP-E1A blk = CtBP/E1A binding inhibition; AlphaScreen GST-E1A/His-CtBP binding, 1536-well; active compounds read low; activity change, % (concentration not given with the values); 340,000 tested, 0.49% active; note: % is set by controls: 0 for no effect and ±100 for the full control effect
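AlphaScreen with 125 nM GST-E1A and 125 nM His-CtBP (5X stocks) in Tris pH 8.0, 300 mM NaCl, BSA, Tween 20, TCEP. Compounds preincubated 2 h at 37 deg C, then glutathione donor/nickel acceptor beads added for 1 h at 37 deg C in dark.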
* = called active by the depositor; ? = inconclusive; . = no result given. Rows were chosen to be rich in hits. Some 0.85% of all compounds tested hit in one or more screens of this group. Cut-off read from the data, not from the text of the source, unless noted: active = activity change below about -65%; inconclusive = mostly about -30% to -63%; inactive = weaker than that.

SMILES	TSHR antag	ASM inhibitor	Chronic BCR inh	Six1-Eya2 blk	CtBP-E1A blk
O=C(CNC(=O)c1cccs1)N/N=C/c1ccc(O)cc1O	-14	52%	?	-86*	?
NC(=S)NN=Cc1nccc2c(N)cccc12	.	.	.	-93*	-88*
CCOC(=O)C1CCC(CN(Cc2ccc(OC)cc2)S(=O)(=O)c2ccc(F)c(C(=O)Nc3cc(Cl)ccc3OC)c2)CC1 (stereo not drawn)	.	.	-2%	.	.
COc1cc(NC(=O)c2cccs2)c(OC)cc1NC(=O)Cc1ccccc1	-2	-11%	12%	-81*	-6
CNc1ccc(C=C2C=Cc3ccccc32)cc1	.	-27%	.	?	-2
CCCCNc1c([N+](=O)[O-])cc(C)cc1[N+](=O)[O-]	0	-16%	?	-67*	-25
CC(C)C(=O)NC1CC(=O)N(c2ccc3c(c2)OCCO3)C1 (stereo not drawn)	.	.	-13%	.	.
CCC(=O)Nc1cccc(-c2nc3ccccc3o2)c1	7	-1%	14%	-4	0
Cn1c(=O)c([N+](=O)[O-])c(Cl)c2ccccc21	-83*	4%	?	-15	1
Cc1onc(-c2ccccc2)c1-c1nc2cc(Cl)ccc2c(=O)o1	-7	9%	13µM*	3	4
CCN(CC)S(=O)(=O)c1cccc(C(=O)Nc2ccccc2C(=O)Nc2ccc(OC)cc2)c1	.	.	14%	.	.
COC(=O)c1ccc(=O)c2nc3/c(=C/O)c(O)cc(=O)c3[nH]c12	-12	-23%	?	-89*	-94*
O=C(COC(=O)c1cnc(Cl)c(Cl)c1)Nc1ccc(S(=O)(=O)N2CCCC2)cc1	-14	-10%	1%	-77*	?
Oc1c(Br)cc(Br)cc1/C=N/Nc1ccc(Cl)nn1	8	6%	3%	-22	-18
O=C1C(NS(=O)(=O)c2ccccc2)=C(N2CCN(c3ccc(F)cc3)CC2)C(=O)c2ccccc21	-3	-12%	?	-77*	-88*
Cc1ccc(S(=O)(=O)NNC(=O)C(=O)NNc2ccccn2)cc1	3	7%	-12%	-88*	-93*
Nn1c(SC/C=C/c2ccccc2)nnc1-c1ccccn1	13	-1%	?	-75*	-78*
CCOC(=O)c1c(C)oc2c1c(C=NCC1CCCO1)c(O)c1ccccc12 (stereo not drawn)	6	-4%	9%	-8	2
COc1cc(/C=N/N(C)c2ccccc2)ccc1O	1	-8%	?	?	?
COc1ccc(-c2cc(-c3ccccc3)c(C#N)c(SCC(=O)O)n2)cc1	.	87%	.	-19	-21
COc1ccc(Oc2nc(-c3ccccn3)nc3ccccc23)cc1	10	-8%	?	-86*	-66*
O=C(Nc1nc(-c2ccc(S(=O)(=O)N3CCCC3)cc2)cs1)c1ccco1	-14	-11%	7%	-69*	-85*
Cc1c(Cl)ccc2sc(N3CCN(C(=O)C4CC4)CC3)nc12	.	.	17%	.	.
CCCOc1ccc(C2C(=O)N(C3CCCCCC3)CC(=O)N2Cc2ccc(OC)cc2)cc1OC (stereo not drawn)	.	.	2%	.	.
CCCSc1nsc(NC(=O)C(c2ccccc2)c2ccccc2)n1	-80*	-22%	?	-7	4
SMILES	TSHR antag	ASM inhibitor	Chronic BCR inh	Six1-Eya2 blk	CtBP-E1A blk
O=[N+]([O-])c1c(Nc2cccc(O)c2)cc(Cl)c2nonc12	-98*	-3%	?	?	-20
CCCc1nnc(SCC(=O)Nc2nccs2)o1	-7	3%	?	-27	?
C(=N\Nc1nn2cnnc2c2ccccc12)/c1ccco1	3	4%	0%	-72*	-3
CCc1cnc(Nc2nc(C(N)Cc3ccc(F)cc3)cs2)nc1 (stereo not drawn)	.	.	.	?	-71*
O=S1(=O)Nc2c(ccc3cccnc23)-c2ccccc21	-5	-2%	?	-91*	-89*
Cc1c(N/N=C(\C#N)C(=O)c2ccccc2)c(=O)n(-c2ccccc2)n1C	1	-11%	?	-86*	?
Oc1ccc(N=Nc2ccccc2C(F)(F)F)c2cccnc12	-1	-9%	?	-11	.
C(=N\Nc1ccccn1)/c1c[nH]c2ccccc12	4	1%	?	-6	-8
COc1cc(N=c2oc3c(C)ncc(CO)c3cc2C(N)=O)cc(OC)c1OC	-7	-9%	?	-79*	0
CC1CC(C)CN(CCCNC(=O)CN2C(=O)COc3ccc(S(=O)(=O)N4CCOCC4)cc32)C1 (stereo not drawn)	-104*	5%	-13%	5	2
COc1cc2[nH]c(=S)n(N(C(C)=O)C(C)=O)c(=O)c2cc1OC	0	-2%	?	-1	6
COc1ccc(/C=N/Nc2nnc(Cc3ccccc3)c(=O)[nH]2)cc1OC	-6	0%	?	-66*	?
O=C(c1cccc(Cl)c1)N1CCN(Cc2ccc3c(c2)OCO3)CC1	-120*	-1%	-1%	-4	-2
Cc1c(NC=C(C#N)C#N)c(=O)n(-c2ccccc2)n1C	7	1%	5%	-1	14
Cc1cc(N(C)C)ccc1N=Nc1ccc2ncccc2c1	-23	-19%	?	-83*	.
COc1ccc(N2CC(NC(=O)/C=C\c3ccc4c(c3)OCO4)CC2=O)cc1 (stereo not drawn)	.	.	-15%	.	.
OCC[C@@H]1C[C@H](O)[C@@H](O)[C@]2(OCCc3ccccc32)O1	39	3%	5%	-83*	10
C/C(=N\NC(=O)CNC(=O)c1cccnc1)c1cccc(O)c1	-5	6%	1%	-9	.
Cc1n[nH]c(=S)n(NC(=O)CC(=O)Nn2c(=S)[nH]nc(C)c2=O)c1=O	-6	4%	7%	-87*	24
O=C(CCSCc1cccc(Cl)c1)NCc1ccccc1Cl	.	.	-7%	.	.
CC(=O)N1c2ccccc2C(C)(c2ccccc2)CC1(C)C (stereo not drawn)	-78*	-3%	?	0	-1
COc1ccccc1NC(=O)c1cc(S(=O)(=O)NCCC2=CCCCC2)ccc1F	.	.	1%	.	.
CCOc1ccc(N(CC(=O)Nc2ccc(OC)cc2OC)S(=O)(=O)c2c(C)[nH]c(=O)[nH]c2=O)cc1	2	0%	2%	-85*	-92*
Cc1c(C(=O)N(C)C)sc2c1c(=O)n(-c1ccccc1C(F)(F)F)c(=O)n2Cc1cccc(F)c1	.	.	-2%	.	.
COc1ccc(NS(=O)(=O)c2cccs2)cc1S(=O)(=O)N1CCOCC1	-2	-1%	-4%	6	-13
Cc1cc(=O)[nH]c(NN=Cc2cc(Br)ccc2O)n1	.	286%	.	-89*	-94*
